Compound in this experiment: Nc1nc2c(ncn2[C@@H]2O[C@H](COP(=O)(O)OP(=O)(O)OP(=O)(O)O)[C@@H](O)[C@H]2O)c(=O)[nH]1 [guanosine triphosphate]
Kind of experiment: NP40-soluble protein abundance relative to vehicle (solubility fold change) (ratio); higher = more soluble protein in presence of GTP. In a few lines: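 In three independent experiments, Jurkat crude lysate made by Dounce homogenisation was treated for 10 min at room temperature and then 3 min at 37 °C with eight concentrations ranging from 0.1 to 10 mM. It was then solubilised with 0.8% NP40 plus benzonase for 60 min at 4 °C and ultracentrifuged. The supernatant was TMT-labelled for LC-MS/MS, and each value is the fold change against the detergent-processed vehicle for the same replicate, using vsn-normalised intensities.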

± gives the standard deviation of the averaged measurements. Of roughly 5,400 targets only a part is listed; those with the largest changes were picked by preference.

Among the data in the supplement of paper PMC6411743 are NP40-soluble protein abundance values, retold here.

Chain of UniProt Q9BZM5 (Q9BZM5 whole entry): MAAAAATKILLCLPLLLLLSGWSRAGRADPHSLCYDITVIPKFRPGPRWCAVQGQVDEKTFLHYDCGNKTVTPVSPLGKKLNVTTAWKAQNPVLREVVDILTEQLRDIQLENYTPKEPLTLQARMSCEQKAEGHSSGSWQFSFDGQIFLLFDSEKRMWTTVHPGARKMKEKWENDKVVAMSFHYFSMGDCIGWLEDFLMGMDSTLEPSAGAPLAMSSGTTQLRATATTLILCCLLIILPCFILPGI
Chain of UniProt Q9UJ83 (Q9UJ83 whole entry): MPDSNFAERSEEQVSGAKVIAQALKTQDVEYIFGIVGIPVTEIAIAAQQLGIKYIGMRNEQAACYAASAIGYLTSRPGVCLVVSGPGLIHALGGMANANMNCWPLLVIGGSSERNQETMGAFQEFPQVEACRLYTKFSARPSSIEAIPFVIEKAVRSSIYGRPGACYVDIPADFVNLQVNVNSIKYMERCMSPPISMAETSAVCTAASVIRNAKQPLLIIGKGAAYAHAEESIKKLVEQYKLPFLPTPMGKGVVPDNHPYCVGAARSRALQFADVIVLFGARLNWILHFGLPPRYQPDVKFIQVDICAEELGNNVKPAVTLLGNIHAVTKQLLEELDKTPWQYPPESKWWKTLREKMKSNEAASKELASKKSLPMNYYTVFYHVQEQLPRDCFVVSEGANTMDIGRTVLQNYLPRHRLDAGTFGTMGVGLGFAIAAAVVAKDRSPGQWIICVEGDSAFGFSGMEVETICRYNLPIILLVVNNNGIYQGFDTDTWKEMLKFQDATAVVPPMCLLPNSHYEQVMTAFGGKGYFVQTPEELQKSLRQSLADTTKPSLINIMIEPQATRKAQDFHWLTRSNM
Chain of UniProt Q9NX05 (Q9NX05 whole entry): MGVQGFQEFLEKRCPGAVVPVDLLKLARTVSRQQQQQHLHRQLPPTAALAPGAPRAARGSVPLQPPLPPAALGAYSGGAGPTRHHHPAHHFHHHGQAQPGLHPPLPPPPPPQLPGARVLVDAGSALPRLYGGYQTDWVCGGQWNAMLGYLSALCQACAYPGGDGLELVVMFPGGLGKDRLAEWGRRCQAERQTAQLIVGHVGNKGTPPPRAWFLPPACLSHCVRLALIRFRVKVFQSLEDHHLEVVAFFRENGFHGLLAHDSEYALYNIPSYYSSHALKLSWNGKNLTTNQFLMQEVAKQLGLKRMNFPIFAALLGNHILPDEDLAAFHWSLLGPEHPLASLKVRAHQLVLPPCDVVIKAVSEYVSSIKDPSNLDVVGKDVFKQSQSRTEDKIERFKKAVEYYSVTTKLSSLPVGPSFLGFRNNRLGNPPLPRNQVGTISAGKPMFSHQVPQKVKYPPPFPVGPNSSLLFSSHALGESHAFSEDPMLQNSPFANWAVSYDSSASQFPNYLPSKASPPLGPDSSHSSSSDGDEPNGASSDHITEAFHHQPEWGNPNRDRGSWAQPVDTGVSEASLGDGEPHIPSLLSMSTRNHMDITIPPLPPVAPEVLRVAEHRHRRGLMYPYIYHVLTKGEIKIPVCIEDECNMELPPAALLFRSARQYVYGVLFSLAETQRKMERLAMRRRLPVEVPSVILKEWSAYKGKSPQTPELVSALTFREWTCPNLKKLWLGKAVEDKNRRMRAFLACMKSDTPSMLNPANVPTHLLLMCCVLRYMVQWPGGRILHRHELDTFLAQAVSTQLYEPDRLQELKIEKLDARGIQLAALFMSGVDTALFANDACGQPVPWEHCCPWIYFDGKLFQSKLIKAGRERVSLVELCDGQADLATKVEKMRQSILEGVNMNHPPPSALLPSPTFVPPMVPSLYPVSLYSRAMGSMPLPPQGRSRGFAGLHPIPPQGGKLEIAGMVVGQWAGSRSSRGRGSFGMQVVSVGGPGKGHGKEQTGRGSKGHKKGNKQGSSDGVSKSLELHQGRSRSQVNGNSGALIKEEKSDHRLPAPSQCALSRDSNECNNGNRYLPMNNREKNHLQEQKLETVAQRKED
Chain of UniProt Q9UQN3 (Q9UQN3 whole entry): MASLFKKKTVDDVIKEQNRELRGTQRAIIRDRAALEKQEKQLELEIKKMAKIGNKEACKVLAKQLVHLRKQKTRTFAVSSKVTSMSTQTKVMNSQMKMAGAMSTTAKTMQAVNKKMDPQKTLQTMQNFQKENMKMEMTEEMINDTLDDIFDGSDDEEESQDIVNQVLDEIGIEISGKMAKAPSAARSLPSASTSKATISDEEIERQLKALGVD
Chain of UniProt Q9BT73 (Q9BT73 whole entry): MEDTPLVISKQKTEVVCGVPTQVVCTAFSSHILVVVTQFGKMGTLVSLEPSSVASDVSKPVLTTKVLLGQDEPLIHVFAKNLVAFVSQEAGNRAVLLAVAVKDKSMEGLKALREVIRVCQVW
Chain of UniProt Q9HC52 (Q9HC52 whole entry): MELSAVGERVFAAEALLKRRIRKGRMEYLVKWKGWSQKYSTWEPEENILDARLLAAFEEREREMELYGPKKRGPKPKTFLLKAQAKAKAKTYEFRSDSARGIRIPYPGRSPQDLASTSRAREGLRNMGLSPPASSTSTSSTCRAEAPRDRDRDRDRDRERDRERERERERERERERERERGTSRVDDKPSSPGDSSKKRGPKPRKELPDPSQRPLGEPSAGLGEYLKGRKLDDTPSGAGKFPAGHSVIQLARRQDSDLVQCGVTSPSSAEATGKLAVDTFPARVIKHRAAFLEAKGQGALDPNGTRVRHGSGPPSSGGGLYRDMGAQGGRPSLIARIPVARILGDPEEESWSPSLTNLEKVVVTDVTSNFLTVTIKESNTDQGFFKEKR
Chain of UniProt Q9BTY7 (Q9BTY7 whole entry): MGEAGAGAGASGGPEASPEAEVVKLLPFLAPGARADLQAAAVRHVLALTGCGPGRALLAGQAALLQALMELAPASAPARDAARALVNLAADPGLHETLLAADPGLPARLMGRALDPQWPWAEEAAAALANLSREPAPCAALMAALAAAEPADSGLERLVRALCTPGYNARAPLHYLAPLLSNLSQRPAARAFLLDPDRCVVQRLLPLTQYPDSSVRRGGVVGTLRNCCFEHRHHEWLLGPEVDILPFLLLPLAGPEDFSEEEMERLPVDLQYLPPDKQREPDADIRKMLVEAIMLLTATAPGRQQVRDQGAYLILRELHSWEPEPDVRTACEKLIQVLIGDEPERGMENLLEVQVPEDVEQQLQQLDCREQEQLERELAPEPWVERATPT
Chain of UniProt Q9H6E4 (Q9H6E4 whole entry): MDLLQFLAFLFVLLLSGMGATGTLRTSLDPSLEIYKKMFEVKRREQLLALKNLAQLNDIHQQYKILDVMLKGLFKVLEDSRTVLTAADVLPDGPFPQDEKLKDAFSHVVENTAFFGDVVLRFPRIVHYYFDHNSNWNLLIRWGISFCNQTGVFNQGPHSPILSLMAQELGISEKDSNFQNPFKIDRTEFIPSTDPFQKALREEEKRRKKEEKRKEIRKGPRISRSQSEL
Chain of UniProt Q9BWJ5 (Q9BWJ5 whole entry): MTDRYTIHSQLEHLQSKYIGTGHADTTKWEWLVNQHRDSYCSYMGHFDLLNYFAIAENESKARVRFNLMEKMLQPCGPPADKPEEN
Chain of UniProt Q9Y266 (Q9Y266 whole entry): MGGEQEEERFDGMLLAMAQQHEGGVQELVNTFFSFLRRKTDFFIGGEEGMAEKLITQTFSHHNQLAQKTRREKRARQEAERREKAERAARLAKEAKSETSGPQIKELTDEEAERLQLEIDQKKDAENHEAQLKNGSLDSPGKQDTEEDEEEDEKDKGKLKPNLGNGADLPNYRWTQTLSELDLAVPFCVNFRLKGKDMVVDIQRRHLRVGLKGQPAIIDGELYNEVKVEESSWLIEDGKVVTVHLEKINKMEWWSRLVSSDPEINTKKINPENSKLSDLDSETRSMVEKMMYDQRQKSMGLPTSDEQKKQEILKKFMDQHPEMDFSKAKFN
Chain of UniProt Q9NVR5 (Q9NVR5 whole entry): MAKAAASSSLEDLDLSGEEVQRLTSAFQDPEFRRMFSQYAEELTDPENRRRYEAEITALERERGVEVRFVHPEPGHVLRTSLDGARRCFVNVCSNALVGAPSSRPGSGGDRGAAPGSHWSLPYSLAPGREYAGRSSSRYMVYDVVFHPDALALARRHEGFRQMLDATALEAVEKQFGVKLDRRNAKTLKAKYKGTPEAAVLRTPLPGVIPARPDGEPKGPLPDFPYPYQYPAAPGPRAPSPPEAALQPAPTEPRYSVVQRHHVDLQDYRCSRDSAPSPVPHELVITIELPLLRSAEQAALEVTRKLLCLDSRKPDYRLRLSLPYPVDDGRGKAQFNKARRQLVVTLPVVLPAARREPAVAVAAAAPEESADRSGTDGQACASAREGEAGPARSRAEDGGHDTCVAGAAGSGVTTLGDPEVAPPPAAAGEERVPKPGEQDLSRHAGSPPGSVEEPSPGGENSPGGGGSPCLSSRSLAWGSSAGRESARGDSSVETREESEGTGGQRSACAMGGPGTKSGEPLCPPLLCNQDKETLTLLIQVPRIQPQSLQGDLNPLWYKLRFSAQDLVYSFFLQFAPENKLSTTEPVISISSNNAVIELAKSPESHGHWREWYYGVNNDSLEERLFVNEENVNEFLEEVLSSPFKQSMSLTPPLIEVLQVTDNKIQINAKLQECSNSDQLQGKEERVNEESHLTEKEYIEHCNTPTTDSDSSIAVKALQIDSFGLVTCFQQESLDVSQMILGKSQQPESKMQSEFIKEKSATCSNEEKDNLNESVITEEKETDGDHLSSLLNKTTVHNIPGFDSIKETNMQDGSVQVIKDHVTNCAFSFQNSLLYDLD

As to UniProt Q9UJ83|Q9UJ83-2|Q9UJ83-3, the NP40-soluble protein abundance by setting is: (concentration: 0.1mM) 1.067 ± 0.0066; (concentration: 0.5mM) 1.03 ± 0.11; (concentration: 1mM) 0.98 ± 0.05; (concentration: 2mM) 1.01 ± 0.11; (concentration: 4mM) 0.987 ± 0.04; (concentration: 6mM) 0.958 ± 0.08. For the same target, the NP40-soluble protein abundance is 0.926 ± 0.021 (concentration: 8mM) and 0.9129 ± 0.0074 (concentration: 10mM).
For UniProt Q9H8Y8|Q9H8Y8-3, the NP40-soluble protein abundance (concentration: 0.1mM) was 0.893 ± 0.088; the NP40-soluble protein abundance (concentration: 0.5mM) stood at 0.934 ± 0.09; the NP40-soluble protein abundance (concentration: 1mM) was found to be 0.911 ± 0.095; the NP40-soluble protein abundance (concentration: 2mM) was found to be 0.873 ± 0.087; the NP40-soluble protein abundance (concentration: 4mM) turned out to be 0.836 ± 0.091; the NP40-soluble protein abundance (concentration: 6mM) turned out to be 0.858 ± 0.059. Further, the NP40-soluble protein abundance (concentration: 8mM) was 0.884 ± 0.091 and the NP40-soluble protein abundance (concentration: 10mM) was determined as 0.892 ± 0.12.
On to UniProt Q9HD33|Q9HD33-2, for which the NP40-soluble protein abundance is, setting by setting: (concentration: 0.1mM) 1.01 ± 0.017; (concentration: 0.5mM) 1.16 ± 0.087; (concentration: 1mM) 1.34 ± 0.23; (concentration: 2mM) 1.55 ± 0.39; (concentration: 4mM) 1.7 ± 0.52; (concentration: 6mM) 1.86 ± 0.49. The NP40-soluble protein abundance came out at 2.03 ± 0.59 (concentration: 8mM) and 2.05 ± 0.64 (concentration: 10mM).
For CCDC134 (UniProt Q9H6E4), the NP40-soluble protein abundance came out at 0.934 ± 0.071 (concentration: 0.1mM); 0.893 ± 0.1 (concentration: 0.5mM); 0.944 ± 0.089 (concentration: 1mM); 0.911 ± 0.087 (concentration: 2mM); 0.905 ± 0.077 (concentration: 4mM); 0.881 ± 0.084 (concentration: 6mM). Further, the NP40-soluble protein abundance amounted to 0.869 ± 0.1 (concentration: 8mM) and 0.86 ± 0.091 (concentration: 10mM).
With UniProt Q9NVR5, the NP40-soluble protein abundance came out at 0.928 ± 0.076 (concentration: 0.1mM); 0.944 ± 0.078 (concentration: 0.5mM); 0.923 ± 0.048 (concentration: 1mM); 0.885 ± 0.16 (concentration: 2mM); 0.866 ± 0.12 (concentration: 4mM); 0.931 ± 0.13 (concentration: 6mM). Moreover, the NP40-soluble protein abundance is, setting by setting: (concentration: 8mM) 0.869 ± 0.086; (concentration: 10mM) 0.906 ± 0.082.
With ULBP2 (UniProt Q9BZM5), the NP40-soluble protein abundance by setting is: (concentration: 0.1mM) 0.893 ± 0.085; (concentration: 0.5mM) 0.86 ± 0.1; (concentration: 1mM) 0.918 ± 0.073; (concentration: 2mM) 0.884 ± 0.1; (concentration: 4mM) 0.907 ± 0.098; (concentration: 6mM) 0.89 ± 0.043. Further, the NP40-soluble protein abundance stood at 0.916 ± 0.1 (concentration: 8mM) and 0.925 ± 0.088 (concentration: 10mM).
As to NUDC (UniProt Q9Y266), the NP40-soluble protein abundance by setting is: (concentration: 0.1mM) 0.924 ± 0.044; (concentration: 0.5mM) 0.938 ± 0.06; (concentration: 1mM) 0.931 ± 0.058; (concentration: 2mM) 0.88 ± 0.077; (concentration: 4mM) 0.852 ± 0.063; (concentration: 6mM) 0.893 ± 0.076. In addition, the NP40-soluble protein abundance by setting is: (concentration: 8mM) 0.885 ± 0.056; (concentration: 10mM) 0.872 ± 0.069.
Turning to CHMP2B (UniProt Q9UQN3), the NP40-soluble protein abundance came out at 0.905 ± 0.051 (concentration: 0.1mM); 0.909 ± 0.092 (concentration: 0.5mM); 0.989 ± 0.079 (concentration: 1mM); 0.931 ± 0.15 (concentration: 2mM); 0.938 ± 0.12 (concentration: 4mM); 0.967 ± 0.14 (concentration: 6mM). In addition, the NP40-soluble protein abundance by setting is: (concentration: 8mM) 0.953 ± 0.085; (concentration: 10mM) 0.932 ± 0.11.
On to CBX8 (UniProt Q9HC52), for which the NP40-soluble protein abundance is, setting by setting: (concentration: 0.1mM) 1.01 ± 0.04; (concentration: 0.5mM) 1.04 ± 0.048; (concentration: 1mM) 1.13 ± 0.013; (concentration: 2mM) 1.24 ± 0.14; (concentration: 4mM) 1.42 ± 0.15; (concentration: 6mM) 1.61 ± 0.15. The NP40-soluble protein abundance came out at 1.74 ± 0.17 (concentration: 8mM) and 1.86 ± 0.23 (concentration: 10mM).
With FAM120C (UniProt Q9NX05), the NP40-soluble protein abundance is 1 ± 0.021 (concentration: 0.1mM); 1.04 ± 0.017 (concentration: 0.5mM); 1.04 ± 0.036 (concentration: 1mM); 1.09 ± 0.065 (concentration: 2mM); 1.12 ± 0.068 (concentration: 4mM); 1.18 ± 0.077 (concentration: 6mM). Also, the NP40-soluble protein abundance (concentration: 8mM) is 1.25 ± 0.08 and the NP40-soluble protein abundance (concentration: 10mM) amounted to 1.25 ± 0.061.
Turning to UniProt Q9H330|Q9H330-2, the NP40-soluble protein abundance amounted to 0.908 ± 0.04 (concentration: 0.1mM); 0.876 ± 0.06 (concentration: 0.5mM); 0.796 ± 0.083 (concentration: 1mM); 0.809 ± 0.017 (concentration: 2mM); 0.799 ± 0.035 (concentration: 4mM); 0.834 ± 0.028 (concentration: 6mM). Moreover, the NP40-soluble protein abundance is, setting by setting: (concentration: 8mM) 0.81 ± 0.074; (concentration: 10mM) 0.833 ± 0.037.
Regarding PSMG3 (UniProt Q9BT73), the NP40-soluble protein abundance came out at 1.03 ± 0.027 (concentration: 0.1mM); 1.09 ± 0.083 (concentration: 0.5mM); 1.09 ± 0.058 (concentration: 1mM); 1.07 ± 0.042 (concentration: 2mM); 1.08 ± 0.054 (concentration: 4mM); 0.999 ± 0.087 (concentration: 6mM). In addition, the NP40-soluble protein abundance (concentration: 8mM) turned out to be 1.14 ± 0.087 and the NP40-soluble protein abundance (concentration: 10mM) was found to be 1.04 ± 0.042.
As to SF3B5 (UniProt Q9BWJ5), the NP40-soluble protein abundance by setting is: (concentration: 0.1mM) 1.1 ± 0.16; (concentration: 0.5mM) 1.11 ± 0.16; (concentration: 1mM) 1.17 ± 0.23; (concentration: 2mM) 1.27 ± 0.2; (concentration: 4mM) 1.25 ± 0.21; (concentration: 6mM) 1.33 ± 0.15. Besides, the NP40-soluble protein abundance is, setting by setting: (concentration: 8mM) 1.31 ± 0.19; (concentration: 10mM) 1.38 ± 0.22.
As for UniProt Q9BTY7, the NP40-soluble protein abundance was determined as 0.967 ± 0.086 (concentration: 0.1mM); 0.856 ± 0.056 (concentration: 0.5mM); 1.07 ± 0.088 (concentration: 1mM); 1.05 ± 0.033 (concentration: 2mM); 1.03 ± 0.082 (concentration: 4mM); 0.998 ± 0.049 (concentration: 6mM). Also, the NP40-soluble protein abundance runs as follows: (concentration: 8mM) 0.924 ± 0.18; (concentration: 10mM) 1.03 ± 0.14.
